# Source: PubChem BioAssay (EPA / NIEHS)
# Calls of active or inactive are those of the source. Rule for the calls: active = hit-call score of the fitted dose curve at least 0.9, where 1 is the maximum; inactive = score below 0.9.
# What was measured:
# [1] = read-out: Cytochrome P450 (CYP1A1), CYP1A1 (gene 1543); experiment: LTEA_HepaRG_CYP1A1: Life Technologies and Expression Analysis (LTEA) Assay for Cytochrome P450 (CYP1A1) using HepaRG (AID 2283454); settings: mRNA level, 48 h; actives raise or lower the signal
# Procedure, shortened: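 CYP1A1 transcript levels measured by Fluidigm qRT-PCR against three housekeeping genes, 48 h after chemical dosing of human HepaRG cells (highest concentration 100 uM, half-log steps, 0.5% DMSO vehicle). Gain or loss of signal fitted relative to DMSO.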
# [2] = read-out: CFLAR gene, CFLAR (gene 8837); experiment: LTEA_HepaRG_CFLAR: Life Technologies and Expression Analysis (LTEA) Assay for CFLAR gene using HepaRG (AID 2283455); settings: mRNA level, 48 h; actives raise or lower the signal
# Procedure, shortened: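 Gain- or loss-of-signal changes in CFLAR transcript were fitted bidirectionally relative to 0.5% DMSO. Cells (HepaRG, duplicate wells) were dosed for 48 h across eight half-log concentrations topping at 100 uM; quantitation by TaqMan qRT-PCR.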
# [3] = read-out: Forkhead box O1 (FOXO1), FOXO1 (gene 2308); experiment: LTEA_HepaRG_FOXO1: Life Technologies and Expression Analysis (LTEA) Assay for Forkhead box O1 (FOXO1) using HepaRG (AID 2283456); settings: mRNA level, 48 h; actives raise or lower the signal
# Procedure, shortened: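 Using one lot of HepaRG hepatic cells kept in 0.5% DMSO, the team applied test chemicals in duplicate, half-log dilutions from 100 uM, for 48 h. Expression, normalised to ACTB/GAPDH/POLR2A, was compared with vehicle in either direction.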
# [4] = read-out: growth arrest and DNA damage 45 (GADD45A), GADD45A (gene 1647); experiment: LTEA_HepaRG_GADD45A: Life Technologies and Expression Analysis (LTEA) Assay for growth arrest and DNA damage 45 (GADD45A) using HepaRG (AID 2283458); settings: mRNA level, 48 h; actives raise or lower the signal
# Procedure, shortened: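 HepaRG, 48 h exposure, 8 conc. (top 100 uM, half-log steps), 0.5% DMSO vehicle, duplicates. Read-out: qRT-PCR mRNA level, housekeeping-normalized (ACTB/GAPDH/POLR2A). Curves fit bidirectionally vs DMSO baseline.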
# [5] = read-out: Forkhead box O3 (FOXO3), FOXO3 (gene 2309); experiment: LTEA_HepaRG_FOXO3: Life Technologies and Expression Analysis (LTEA) Assay for Forkhead box O3 (FOXO3) using HepaRG (AID 2283459); settings: mRNA level, 48 h; actives raise or lower the signal
# Procedure, shortened: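 Gene-expression endpoint: FOXO3 transcript level by qRT-PCR in HepaRG cultures treated 48 h with chemicals up to 100 uM (half-log, 0.5% DMSO vehicle).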
# [6] = read-out: ABC Transporter (ABCB1), ABCB1 (gene 5243); experiment: LTEA_HepaRG_ABCB1: Life Technologies and Expression Analysis (LTEA) Assay for ABC Transporter (ABCB1) using HepaRG (AID 2283460); settings: mRNA level, 48 h; actives raise or lower the signal
# Procedure, shortened: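 Human liver HepaRG line treated 48 h with up to 100 uM compound (eight half-log points, 0.5% DMSO); ABCB1 mRNA change fitted bidirectionally against DMSO controls.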
# [7] = read-out: growth arrest and DNA damage 45 (GADD45B), GADD45B (gene 4616); experiment: LTEA_HepaRG_GADD45B: Life Technologies and Expression Analysis (LTEA) Assay for growth arrest and DNA damage 45 (GADD45B) using HepaRG (AID 2283461); settings: mRNA level, 48 h; actives raise or lower the signal
# Procedure, shortened: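 Transcript level quantified by Fluidigm TaqMan qRT-PCR with three housekeeping genes for normalization, analyzed for up- or down-regulation against 0.5% DMSO. HepaRG cultures dosed 48 h at eight half-log concentrations up to 100 uM, duplicates.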
# [8] = read-out: ABC Transporter (ABCC3), ABCC3 (gene 8714); experiment: LTEA_HepaRG_ABCC3: Life Technologies and Expression Analysis (LTEA) Assay for ABC Transporter (ABCC3) using HepaRG (AID 2283462); settings: mRNA level, 48 h; actives raise or lower the signal
# Procedure, shortened: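 Transcript level by TaqMan qRT-PCR, normalised to three housekeeping genes, fitted in both directions relative to vehicle. Chemicals tested in duplicate at eight half-log concentrations up to 100 uM for 48 h on HepaRG cells (0.5% DMSO).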
# [9] = read-out: ABC Transporter (ABCB11), ABCB11 (gene 8647); experiment: LTEA_HepaRG_ABCB11: Life Technologies and Expression Analysis (LTEA) Assay for ABC Transporter (ABCB11) using HepaRG (AID 2283463); settings: mRNA level, 48 h; actives raise or lower the signal
# Procedure, shortened: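 Using HepaRG cultures held in 0.5% DMSO, chemicals were tested at half-log dilutions from 100 uM for 48 h. Induction or suppression of ABCB11 mRNA, normalized to ACTB, GAPDH and POLR2A, was fitted bidirectionally against vehicle.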
# [10] = CEETOX_H295R_TESTO: CeeTox H295R High-throughput Steroidogenesis Assay for Testosterone (TESTO) (AID 2283457); settings: actives raise or lower the signal
# Procedure, shortened: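 Testosterone secreted into the medium over 48 h by H295R cells (maximum passage 10) was quantified by LC-MS/MS after MTBE extraction. Fitted in both directions against DMSO, with concentrations diluted until MTT viability was ≥70%.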
Compound,AC50 [1],outcome [2],outcome [3],outcome [4],outcome [5],outcome [6],outcome [7],outcome [8],outcome [9],AC50 [3],AC50 [5],AC50 [9],outcome [1],AC50 [6],AC50 [2],outcome [10],AC50 [4]
CCCC(=O)OCC,50 µM (active),inactive,inactive,inactive,inactive,inactive,inactive,inactive,inactive,–,–,–,–,–,–,–,–
O=C(O)CC(O)C(=O)O (stereo not given),77.9 µM (active),inactive,inactive,inactive,inactive,inactive,inactive,inactive,inactive,–,–,–,–,–,–,–,–
Cn1cnc([N+](=O)[O-])c1Sc1ncnc2nc[nH]c12,34.8 µM (active),inactive,–,inactive,–,inactive,inactive,inactive,–,5.19 µM (active),4.06 µM (active),11.2 µM (active),–,–,–,–,–
CC(C)CCO,–,inactive,inactive,inactive,inactive,inactive,inactive,inactive,inactive,–,–,–,inactive,–,–,–,–
CC1(C)C(=O)N(Br)C(=O)N1Br,36.8 µM (active),inactive,inactive,inactive,inactive,inactive,inactive,inactive,inactive,–,–,–,–,–,–,–,–
COc1ccc(/C=C/S(=O)(=O)NC(=O)c2ccc(C)cc2Cl)cc1,50 µM (active),inactive,inactive,inactive,inactive,inactive,inactive,inactive,–,–,–,79.3 µM (active),–,–,–,–,–
O=C(NS(=O)(=O)/C=C/c1ccccc1)c1ccc(F)cc1Cl,50 µM (active),inactive,inactive,inactive,inactive,–,inactive,inactive,–,–,–,50 µM (active),–,10.8 µM (active),–,–,–
CCCCCCCCCCCCCCCO,30.8 µM (active),inactive,inactive,inactive,inactive,inactive,inactive,inactive,inactive,–,–,–,–,–,–,–,–
Cn1c(=O)cc(Oc2ccc(F)cc2F)c2cnc(NCC(C)(C)O)nc21,11.9 µM (active),inactive,inactive,inactive,inactive,inactive,inactive,inactive,–,–,–,12.7 µM (active),–,–,–,–,–
CC/C(=C\C(=N/O)C(N)=O)C(C)[N+](=O)[O-] (stereo not given),31.9 µM (active),inactive,inactive,inactive,inactive,inactive,inactive,inactive,inactive,–,–,–,–,–,–,–,–
COC(=O)c1ccccc1O,–,inactive,inactive,inactive,inactive,inactive,inactive,inactive,inactive,–,–,–,inactive,–,–,–,–
CC1=CC(=O)CC(C)(C)C1,–,inactive,inactive,inactive,inactive,inactive,inactive,inactive,inactive,–,–,–,inactive,–,–,–,–
CCOc1cccc(-n2cc(C(=O)N3CCN(c4cc(C(=O)O)c5ccccc5c4)CC3)nc2-c2ccc(C)cc2)c1,12.3 µM (active),–,–,–,–,–,inactive,inactive,–,80.5 µM (active),77.2 µM (active),35.5 µM (active),–,78.6 µM (active),84 µM (active),inactive,13.4 µM (active)
CCOC(=O)COc1ccc2c(c1)CC(NCC(O)c1cccc(Cl)c1)CC2 (stereo not given),–,inactive,inactive,inactive,inactive,inactive,inactive,inactive,inactive,–,–,–,inactive,–,–,–,–
C[C@](N)(Cc1ccc(O)c(O)c1)C(=O)O,71.6 µM (active),inactive,inactive,inactive,inactive,inactive,inactive,inactive,inactive,–,–,–,–,–,–,–,–
COCCOCCOCCOC,–,inactive,inactive,inactive,inactive,inactive,inactive,inactive,inactive,–,–,–,inactive,–,–,–,–
CCOC(=O)CC(CC(=O)OCC)(OC(C)=O)C(=O)OCC,70.5 µM (active),inactive,inactive,inactive,inactive,inactive,inactive,inactive,inactive,–,–,–,–,–,–,–,–
O=C(O)CCN(C1(C(=O)NO)CCCC1)S(=O)(=O)c1ccc(Oc2ccc(F)cc2)cc1,67.5 µM (active),inactive,inactive,inactive,inactive,inactive,inactive,inactive,inactive,–,–,–,–,–,–,–,–
C1=CCCC=CCCC=CCC1,–,inactive,inactive,inactive,inactive,inactive,inactive,inactive,inactive,–,–,–,inactive,–,–,–,–
CC(C)CCCCCCOC(=O)c1ccc(C(=O)OCCCCCCC(C)C)c(C(=O)OCCCCCCC(C)C)c1,50 µM (active),inactive,inactive,inactive,inactive,inactive,inactive,inactive,inactive,–,–,–,–,–,–,–,–
CCCCCCCCCCCCc1ccccc1,73.7 µM (active),inactive,inactive,inactive,inactive,inactive,inactive,inactive,inactive,–,–,–,–,–,–,–,–
